In PubChem BioAssay AID2284064 (EPA ToxCast):
The source made the active and inactive calls. Rule for the calls: active = hit-call score of the fitted dose curve at least 0.9, where 1 is the maximum; inactive = score below 0.9.

Target: human CDK2/CyclinA CMGC Kinase, CDK2 (gene 1017) (UniProt P24941)
Test: ERF_FR_ENZ_hCDK2: Eurofins (ERF) Enzymatic Radiometric [Km ATP] KinaseProfiler LeadHunter Assay for human CDK2/CyclinA CMGC Kinase
Method: ERF_FR_ENZ_hCDK2 is a biochemical, single-readout assay that uses extracted gene-proteins in a cell-free assay. Measurements were taken 0.5 hour after chemical dosing in a 96-well plate. See CDK2 /CyclinA Human CMGC Kinase Enzymatic LANCE Assay [Km ATP], Cerep.ERF_FR_ENZ_hCDK2 is an assay component calculated from the ERF_FR_ENZ_hCDK2 assay. It is designed to measure enzyme activity using a type of enzyme reporter as detected by fluorescence intensity with LANCE technology.Data from the assay component ERF_FR_ENZ_hCDK2 was analyzed at the assay endpoint, ERF_FR_ENZ_hCDK2, in the positive analysis fitting direction relative to DMSO as the negative control and baseline of activity. Using a type of enzyme reporter, loss-of-signal activity can be used to understand changes in enzymatic activity as they relate to gene CDK2. To generalize the intended target to other relatable targets, this assay endpoint is annotated to the kinase intended target family, where the subfamily is serine/threonine kinase.
CDK2/cyclinA (h) is incubated with 8 mM MOPS pH 7.0, 0.2 mM EDTA, 0.1 mg/mL histone H1, 10 mM MgAcetate and [gamma-33P]-ATP (specific activity and concentration as required). The reaction is initiated by the addition of the Mg/ATP mix. After incubation for 40 minutes at room temperature, the reaction is stopped by the addition of phosphoric acid to a concentration of 0.5%. […]

Row | Compound | outcome
1 | O=C(/C=C/c1ccc(O)cc1)CC(=O)/C=C/c1ccc(O)cc1 | inactive
2 | COc1cc(CCC(=O)CC(=O)CCc2ccc(O)c(OC)c2)ccc1O | inactive
